IL-1B inflam inh: inflammasome signaling inhibition, IL-1 beta readout. THP-1 LPS/ATP IL-1B secretion, AlphaLISA, 16 h; stronger effect = lower value. activity change, % at 57.5 µM. 360,000 tested, 4.7% active. AID 743279; in the data active means activity change below about -50%; inconclusive means mostly about -30% to -49%
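THP-1 cells pretreated 1 hr with compounds (up to 57.5 uM final), then stimulated with LPS (250 ng/mL final) plus ATP (1.25 mM final); secreted IL-1B measured by AlphaLISA after 16 hr, decreased signal indicating inhibition.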
DT40 TDP1 CPT: growth inhibition of DT40 Tdp1-/-;hTDP1 cells with camptothecin (screen for TDP1 inhibitors); chicken DT40 Tdp1-/-;hTDP1 cells + 20 nM CPT, ATP luminescence, 48 h; Potency, µM (top dose mostly 46.2 µM), for inactives: at the top dose activity change, negative = growth inhibition, hits mostly inhibitors; 420,000 tested, 12% active; further: potency means the concentration at half of the fitted maximal effect; nearly all actives have a fitted effect of over 55% in size
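Chicken DT40 Tdp1-/- cells stably complemented with human TDP1 were seeded at 400 cells/well in medium containing 20 nM camptothecin, exposed to pin-transferred compounds, and grown at 37 °C for at least 48 hr. Viability was read as ATP luminescence.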
TDP1 cell noCPT: qHTS for Inhibitors of human tyrosyl-DNA phosphodiesterase 1 (TDP1): qHTS in cells in absence of CPT; 420,000 tested, 15% active; Potency, µM (doses to about 46.2 µM), for inactives: at the top dose activity change, negative = growth inhibition, most hits filed as inhibitors; DT40 Tdp1-/- hTDP1 cells, no CPT, ATP luminescence, 48 h; AID 686978, 2013; further: potency means the concentration at half of the fitted maximal effect; nearly all actives have a fitted effect of over 55% in size
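Chicken DT40 Tdp1-/- cells complemented with human TDP1, screened without camptothecin (DMSO vehicle only), 400 cells/well. Compounds pin-transferred, cells incubated at 37 °C for at least 48 hr. Growth read as ATP-dependent luminescence (CellTiter-Glo, 30 min at RT).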
HT1080 IDH1KD tx: kills HT-1080 cells with IDH1 knockdown; HT-1080 IDH1 knockdown viability, ATP luminescence, 48 h; Potency, µM (highest dose often 46.1 µM), inactives show top-dose activity, negative = toxicity, most hits filed as cytotoxic; 360,000 tested, 2% active; AID 686971;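 further: potency means the concentration at half of the fitted maximal effect; 0% = DMSO wells and -100% = cell-free medium wells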
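% activity derives from luminescence (CellTiter-Glo), normalised to DMSO and no-cell wells. HT-1080-IDH1KD cells, 750/well, had 48 h compound exposure at 37 °C.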
HT1080-NT tox: kills 2HG-producing HT-1080-NT fibrosarcoma cells | 360,000 tested, 1.6% active | Potency, µM (titrated, usually from 46.1 µM), without a hit: at the top dose activity, negative = less viability, hits mostly cytotoxic | HT-1080-NT fibrosarcoma viability, CellTiter-Glo ATP luminescence, 48 h;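 further: NT is the 2HG producing partner of a matched IDH1 knockdown line; potency means the concentration at half of the fitted maximal effect; 0% = DMSO-treated cells and -100% = media-only wells without cells; nearly all actives have a fitted effect of over 55% in size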
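Viability by CellTiter-Glo luminescence after 48 h compound exposure at 37C of HT-1080-NT cells (750/well, RPMI, 5% FBS). % activity scaled between DMSO wells and medium-only wells, then curve-fitted and categorized by curve class.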
The depositor's hits bear a star; ? = inconclusive; . = no result shown; ! = repeats disagree; [ ] = another dose, or the depositor's remark. Hits are enriched below; roughly 19% of the tested compounds scored in any of these assays. Unless noted, the call rests on the fitted dose curve; in most records, active means well fitted curve in the direction sought with a large enough effect; inconclusive means small, poorly fitted or top-dose-only effect, or another doubt; inactive means no such curve, though single readings can be large; an effect the other way counts as inactive or inconclusive. Unless noted, on the % scale 0 is the no-effect control and ±100 the full control effect.

SMILES	IL-1B inflam inh	DT40 TDP1 CPT	TDP1 cell noCPT	HT1080 IDH1KD tx	HT1080-NT tox
CCOC(=O)C1CCN(S(=O)(=O)c2ccc3c4c2CC(=O)N4CC(C)S3)CC1 (stereo not drawn)	21.8	20.6µM*	?	0.2%	-0.2%
Cc1ccn2c(=O)c(C(=O)NC3CCCCC3C)c(O)nc2c1 (stereo not drawn)	17.9	16.4µM*	?	-3.3%	-4.4%
CC(=NNc1nc2ccccc2s1)c1ncccn1	-0.4	-76.0%	0.0206µM*	1.16µM*	?
CCOc1ccccc1C(=O)Nc1ccccc1C(N)=O	-8.9	-23.1%	-23.1%	-17.8%	1.9%
CCc1ccc(NC(=O)Cn2cnc3nc4c(cc3c2=O)CCCC4)cc1	.	-27.6%	?	.	.
CCCC1([C@H](O)C/C=C/[C@H]2[C@H](O)CC(=O)[C@@H]2CCCCCCC(=O)OC)CCC1	.	15µM*	10.6µM*	.	.
CCOC(=O)C(=O)N(C)c1c(CC)nc2c(OCc3ccc(Cl)cc3)cccn12	15.7	?	?	-0.3%	-1.8%
CCn1c(CSCc2ccc(F)cc2)nnc1SCC(=O)N1CCN(c2ccccc2)CC1	?	?	23.1µM*	-2.5%	-13.7%
O=C(Oc1c(-c2ccccc2)oc2ccccc2c1=O)c1ccccc1	0.0	?	10.3µM*	-26.5%	-21.9%
CCOC(=O)N1CCC(NC(=O)c2ccc3c(c2)N(Cc2ccc(C)cc2)CCS3)CC1	24.1	20.6µM*	20.6µM*	-2.3%	-4.4%
O=C(OCCOc1cccc(Cl)c1)c1cc(S(=O)(=O)N2CCOCC2)ccc1F	-9.3	?	?	25.0%	15.3%
Cn1c(SCc2ccccc2)nc(C(F)(F)F)cc1=O	-17.9	11.2%	-10.4%	?	-18.0%
CCOC(=O)CNCCC(=O)c1ccc(Br)cc1	?	5.8µM*	6.51µM*	4.8%	-1.9%
Cn1c(=O)n(CCCOc2ccc(Br)cc2)c2ccccc21	-7.9	-0.3%	?	-15.8%	1.2%
O=C(c1ccc(C(F)(F)F)cc1)C1CCCN(C(=O)CCc2ccncc2)C1 (stereo not drawn)	-4.7	8.2µM*	6.51µM*	-26.3%	-18.1%
Cn1cc(C(=O)NCCc2ccccc2)c(=O)c2cc(S(=O)(=O)N3CCOCC3)ccc21	-10.3	?	?	0.9%	-0.4%
COc1cccc(CN(C)C(=O)c2cc(S(=O)(=O)NC3CCCCC3)ccc2C)c1OC	-23.0	?	-2.6%	-0.3%	-0.5%[9.24 µM]
O=C(N[C@@H](Cc1ccccc1)C(=O)O)c1c(F)c(F)c(F)c(F)c1F	-6.0	3.1%	7.4%	-2.0%	-0.8%
CCOc1ccc(OCc2ccc(C(=O)N3CCCC3)o2)cc1	2.1	?	?	-12.6%	0.1%
CCOC(=O)N1CCN(C(=O)c2ccc3c(c2)sc2nc(-c4ccc(OC)cc4)cn23)CC1	-20.6	?	23.1µM*	3.8%	1.1%
CCOc1cc(CNCc2ccccn2)cc(Cl)c1OC	2.7	0.8%	6.6%	4.1%	5.2%
CC(C)c1ccc(O)c(NC(=S)NC(=O)c2cccnc2)c1	11.7	4.61µM*	18.4µM*	?	?
CC(=O)c1ccc(NC(=O)C(C)Oc2ccc(N(C)S(=O)(=O)c3ccc(C)cc3)cc2)cc1 (stereo not drawn)	-18.2	?	?	-1.8%	-1.9%
Cc1ccc2nc(N3CCN(C(=O)c4ccc(F)cc4)CC3)c(C#N)cc2c1	-10.4	?	23.1µM*	-1.1%	-0.6%
Cc1cc(C)c[n+](CC(=O)c2ccc(-c3ccccc3)cc2)c1	-7.5	18.4µM*	?	-9.7%	-18.0%
SMILES	IL-1B inflam inh	DT40 TDP1 CPT	TDP1 cell noCPT	HT1080 IDH1KD tx	HT1080-NT tox
O=C(O)c1ccc(/C=N/NC(=O)c2cc(-c3ccc4c5c(cccc35)CC4)n[nH]2)cc1	-19.7	?	?	-18.0%	-20.7%
O=C1Nc2cccnc2N(C(=O)CCl)c2ccccc21	-96.1*	3.26µM*	2.59µM*	16.4µM*	?
CN(C)c1nc2cc3c(cc2cc1CN(CC1CCCO1)C(=O)c1cccc(F)c1)OCO3 (stereo not drawn)	.	17.6%[9.04 µM]	-2.9%	.	.
CN(CCC#N)C(=O)COC(=O)c1c2c(nc3ccccc13)/C(=C/c1ccco1)CC2	-58.0*	?	?	14.1%	11.7%
COc1cc(/C=N/NC(=O)c2cnn3c(C)cc(-c4ccccc4)nc23)ccc1O	-57.3*	23.1µM*	16.4µM*	4.8%	4.8%
Cc1ccccc1-c1nnn(C/C(N)=N/O)n1	-7.4	1.2%	12.0%	1.6%	-1.4%
Cn1cnnc1SCC(=O)Nc1ccc(OCc2ccccc2)cc1	-4.8	8.9%	-19.7%	8.8%	11.0%
CC(=O)Nc1ccc(C(=O)N2CCCCC2c2cc(C(=O)Nc3cccc4c3CCCC4)no2)cc1 (stereo not drawn)	0.7	?	?	5.8µM*	16.4µM*
CC(C)(C)OC(=O)CC[C@@H](C(=O)N1CCN(C(=O)OC(C)(C)C)CC1)n1cc(C(Cc2ccc(O)cc2)NC(=O)OC(C)(C)C)nn1 (stereo partly drawn)	-27.2	18.4µM*	16.4µM*	12.0%	8.2%
O=C(NC1CC2CCCC(C1)N2C(=O)Nc1cccc(F)c1)C1CC1 (stereo not drawn)	-9.0	-2.9%	-2.9%	-2.3%	0.1%
Cc1cnc(C)c(N2CCC(C(=O)NC(C)c3cccs3)CC2)n1 (stereo not drawn)	67.5	-2.9%	-19.0%	-1.8%	-7.6%
CCOC(=O)[C@]12CCC=C1N(Cc1ccco1)C(=O)[C@H](CC(=O)NCc1cccc3ccccc13)C2	-13.6	-15.7%	-16.7%	-7.5%	0.9%
Cc1c([C@@H]2C[C@H]3CN(Cc4cccc(Cl)c4)C(=O)[C@]34CCCN24)cnn1C	-25.7	?	?	9.9%	-1.3%
O=C(NCCc1ccc(Cl)cc1)c1c2c(nc3ccccc13)C(=O)N(C1CCCCC1)C2	.	14.6µM*	14.6µM*	.	.
COc1cccc(/C=C2/SC(=S)N(CC(=O)Nc3nnc(C)s3)C2=O)c1	23.1	?	11.3%	-1.2%	20.7%
COc1cccc(Nc2nc3ccc(C(=O)c4ccccc4)cc3n3c(C)nnc23)c1	.	11.6µM*	?	.	.
Cc1ccc(-n2cc(C(=O)Oc3ccc(F)cc3)c3ccccc3c2=O)cc1	.	16.4µM*	?	.	.
CC(C)(C)[C@H]1COC(=O)[C@@H](Cc2ccc(F)cc2)C/C=C\C[C@@H](CC(=O)N[C@@H](CO)Cc2ccccc2)C(=O)N1	-24.8	?	18.4µM*	-3.4%	-8.4%
CCOP(=O)(c1ccccc1)c1nc(-c2ccccc2C)oc1N1CCCCC1 (stereo not drawn)	?	13µM*	13µM*	?	?

Screening data (PubChem BioAssay)
